In the supplement of paper PMC13380429:
A number with no mark means an inactive call.

Tested on: Vero E6 infected with SARS-CoV-2
Assay: inhibition of SARS-CoV-2 cytopathic effect; higher = more antiviral protection, active = above 15
Conditions: 48 h

Compound | inhibition of SARS-CoV-2 cytopathic effect (1 nM) | inhibition of SARS-CoV-2 cytopathic effect (8.33 nM) | inhibition of SARS-CoV-2 cytopathic effect (100 nM) | inhibition of SARS-CoV-2 cytopathic effect (833.33 nM) | inhibition of SARS-CoV-2 cytopathic effect (10000 nM)
C[C@@H](O)[C@H]1C(=O)N2C(C(=O)O)=C(S[C@@H]3CN[C@H](C(=O)N(C)C)C3)[C@H](C)[C@H]12 [meropenem] | 0.11% | 1.38% | 0.18% | 6.2% | -0.92%
Cc1ccc(/N=C/N(C)/C=N/c2ccc(C)cc2C)c(C)c1 [amitraz] | -1.29% | -0.98% | -1.78% | -1.85% | 0.1%
CCOC(N)=O [urethane] | -3.1% | -4.31% | -0.41% | -2.2% | 1.53%
CN(C(=O)CN1C(=O)COc2cc(Cl)c(Cl)cc21)[C@@H](CN1CCCC1)c1ccc(-c2cccc(C(N)=O)c2)cc1 | -0.51% | 1.04% | 3.9% | 1.88% | 5.93%
CCCc1cc(C)[nH]c(=O)c1CNC(=O)c1cc(-c2ccc(N3CCN(C(C)C)CC3)nc2)cc2c1cnn2C(C)C | -1.83% | 1% | -2.55% | -0.64% | 42.3% (active)
CC1C=CC=CCCC=CC=CC=CC=CC(OC2OC(C)C(O)C(N)C2O)CC2OC(O)(CC(O)C(O)CCC(O)CC(O)CC(O)CC(=O)OC(C)C(C)C1O)CC(O)C2C(=O)O (stereo not given) [nystatin] | 0.06% | -1.74% | -1.14% | -1.11% | 3.99%
COc1cc2nc(C3CC3)nc(N3CCN(c4ccccc4OC)CC3)c2cc1OC | -1.86% | -1.01% | -1.01% | 1.94% | -4.17%
C[C@@H]1O[C@@H](O[C@H]2[C@H](Oc3cc(O)c(C(=O)CCc4ccc(O)cc4)c(O)c3)O[C@H](CO)[C@@H](O)[C@@H]2O)[C@H](O)[C@H](O)[C@H]1O [naringin-dihydrochalcone] | 0.83% | 0.35% | 0.27% | 0.83% | 1.4%
NC1=NC(=O)N([C@H]2C[C@H](O)[C@@H](CO)O2)CN1 | -1.14% | -2.12% | 0.08% | 0.71% | -0.27%
O=C(O)c1c(Cl)c(Cl)c(Cl)c(Cl)c1-c1c2cc(I)c(=O)c(I)c-2oc2c(I)c(O)c(I)cc12 [rose-bengal] | -2.56% | -2.17% | 1.8% | -2.12% | -13.9%
C[C@]12CC[C@@H]3c4ccc(O)cc4CC[C@H]3[C@@H]1CC[C@@H]2O [estradiol] | 1.43% | 2.24% | -0.69% | -2.04% | -1.69%
O=C(NC1CCC1)c1ccc(C#Cc2cccc(F)c2)nc1 | 0.19% | -1.61% | -2.31% | -1.49% | 2.23%
CC(C)(NS(=O)(=O)c1ccc(Oc2ccc(F)cc2)cc1)C(=O)NO | 3.55% | 0.75% | 2.56% | 0.48% | -0.6%
CN(c1ncccc1CNc1nc(Nc2ccc3c(c2)CC(=O)N3)ncc1C(F)(F)F)S(C)(=O)=O | 0.16% | 0.22% | -1.3% | -2.48% | -3.05%
COc1ccc(CCc2nc3cc(-c4c(C)noc4C)ccc3n2C[C@H](C)N2CCOCC2)cc1Cl | 0.67% | 1.61% | 0.26% | -1.13% | 5.31%
Cc1ccc(CCCO)c(NCc2ccc3nc(NCCCN4CCOCC4)n(Cc4nc(C)ccc4O)c3c2)c1 | 0.48% | -0.28% | -0.6% | -1.09% | -1.76%
Cc1cc(CC(C)CC(C)(C)C)n(O)c(=O)c1 (stereo not given) [piroctone-olamine] | -1.12% | 3.7% | 3.23% | 1.26% | -1.5%
CCSc1ccc2c(c1)N(CCCN1CCN(C)CC1)c1ccccc1S2 [thiethylperazine] | -3.78% | -1.48% | -1.97% | -4.23% | 22.5% (active)
Cc1c(C)c2c(c(C)c1O)CCC(C)(C)O2 | 0.77% | -0.34% | 2.33% | 4.37% | -5.56%
Cc1[nH]c2ccc(O)cc2c1CCN [2-methyl-5-hydroxytryptamine] | -3.47% | -2.58% | -4.33% | -12.8% | -2.37%

Compound | inhibition of SARS-CoV-2 cytopathic effect (1 nM) | inhibition of SARS-CoV-2 cytopathic effect (8.33 nM) | inhibition of SARS-CoV-2 cytopathic effect (100 nM) | inhibition of SARS-CoV-2 cytopathic effect (833.33 nM) | inhibition of SARS-CoV-2 cytopathic effect (10000 nM)
NS(=O)(=O)c1cc2c(cc1Cl)NC(C(Cl)Cl)NS2(=O)=O (stereo not given) [trichlormethiazide] | -3.15% | -5.19% | -10.5% | -3.29% | -8.52%
CCN(CC)CC1CCCCN1CC(=O)N1c2ccccc2C(=O)Nc2cccnc21 (stereo not given) [otenzepad] | 2.23% | 3.08% | -0.68% | 5.55% | 0.04%
CNC(=O)[C@H](Cc1ccccc1)NC(=O)[C@H](CC(C)C)[C@H](CSc1cccs1)C(=O)NO [batimastat] | -1.9% | -1.84% | -3.51% | -9.99% | -12.5%
O=[N+]([O-])C(Br)(CO)CO [bronopol] | -0.93% | -3.53% | 0.32% | 0.51% | -1.05%
Cc1ccc(C(C)C)c(O)c1 [thymol] | 2.55% | -2.55% | -2.75% | -1.48% | -1.32%
O=C(NCc1ccc(Oc2ccccc2)cc1)c1nc(-c2cc(Br)c(O)c(Br)c2)no1 | -1.01% | -0.54% | 0% | 0.07% | 0.36%
C=CC(=O)Nc1cc(Nc2nccc(-c3c[nH]c4ccccc34)n2)c(OC)cc1N(C)CCN(C)C | -3.07% | -6.83% | -10.5% | -13.9% | -12.3%
NC(=O)c1nc(Nc2ccccc2)sc1NC(=O)C1CCCCC1 | 1.69% | 3.22% | -0.11% | -8.95% | -4.1%
CS(=O)(=O)N1CCN(Cc2cc3nc(-c4cccc5[nH]ncc45)nc(N4CCOCC4)c3s2)CC1 | -1.74% | -2.51% | 6.27% | -5.78% | 3.43%
NC[C@@H]1CC[C@@H](N)[C@@H](O[C@H]2[C@H](O)[C@@H](O[C@H]3O[C@H](CO)[C@@H](O)[C@H](N)[C@H]3O)[C@H](N)C[C@@H]2N)O1 [dibekacin] | 5.18% | -1.26% | 1.67% | 2% | 1.51%
Nc1ccn([C@H]2CC[C@@H](CO)O2)c(=O)n1 [zalcitabine] | -0.47% | -1.89% | -4.07% | -2.84% | -0.03%
CC1=C(/C=C/C(C)=C/C=C/C(C)=C/C=C/C=C(C)/C=C/C=C(C)/C=C/C2=C(C)CCCC2(C)C)C(C)(C)CCC1 [beta-carotene] | -0.41% | 1.55% | 1.56% | 1.85% | -0.57%
CC(NC(=O)c1ccccc1/N=C/c1c(O)ccc2ccccc12)c1ccccc1 (stereo not given) [sirtinol] | 3.41% | -0.75% | -3.54% | -2.85% | 0.96%
Cc1cc(O)c(C(C)C)cc1Cl [chlorothymol] | 0.21% | 0.56% | 2.72% | 0.49% | -5.16%
COc1ccc(-c2ccc3c(N4CCOCC4)nc(N4C[C@@H](C)O[C@@H](C)C4)nc3n2)cc1CO | 1.75% | 0.2% | 2.09% | 0.86% | -2.33%
O=C(NCCCN1CCCCCC1)C(c1ccccc1)C1CCCCC1 (stereo not given) | -0.49% | 0.99% | 0.31% | -2.41% | -8.06%
CC(C)n1cnc2c(C(=O)N[C@H]3CN4CCC3CC4)cc(Cl)cc21 | -1.27% | -1.37% | -1.13% | 1.32% | -4.61%
Cc1c(NC(=O)OC[C@@H]2COCCN2)cn2ncnc(Nc3ccc4c(cnn4Cc4cccc(F)c4)c3)c12 | 0.31% | -2.14% | -2.74% | -8.47% | -10.8%
Cc1[nH]c(/C=C2\C(=O)Nc3ccc(S(=O)(=O)Cc4c(Cl)cccc4Cl)cc32)c(C)c1C(=O)N1CCC[C@@H]1CN1CCCC1 | -0.63% | -2.66% | -1.94% | 1.33% | 50.2% (active)
